Source: a collection of fitness landscapes (doi:10.1016/j.celrep.2020.107928)
Whole data set: some 81,000 sequences, median “one-hybrid fitness for binding parS DNA” near -0.17, cut for the highest 2% near 0.51. For the sample, the highest values were picked, then their nearest neighbours and some sequences at random.

B1: Caulobacter ParB omega fusion; a variant is named by its letters at X, in order, B8GW30 (parent)
chain: MESVVVGEPGMSEGRRGLGRGLSALLGEVDAAPAQAPGEQLGGSREAPIEILQRNPDQPRRTFREEDLEDLSNSIREKGVLQPILVRPSPDTAGEYQIVAGERAWRAAQRAGLKTVPIMVRELDDLAVLEIGIIENVQRADLNVLEEALSYKVLMEKFERTQENIAQTIGKSXSHVANXMRLLXLPDEVQSYLVSGELTAXHARAIAAAADPVALAKQIIEGGLSVRETEALARKAPNLSAGKSKGGRPPRVKDTDTQALESDLSSVLGLDVSIDHRGSTGTLTITYATLEQLDDLCNRLTRGI

Variants of: B1
Assay: one-hybrid fitness for binding parS DNA (scaled: cognate 1, non-cognate 0); higher = stronger binding
Settings: with parS DNA site
How it was run: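 Fitness is the rescaled log change in variant-to-wild-type read ratio, measured by Illumina sequencing of plasmids before and after bacterial one-hybrid selection. The scale puts cognate at 1 and non-cognate at 0. Selection of Caulobacter ParB libraries, four specificity codons randomised, took place in E. coli USO with a HIS3 reporter, site 19 bp from the promoter, over 48 hours at 37°C on M9-minus-histidine with 0.1 mM IPTG and 5 mM 3-AT.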

one-hybrid fitness for binding parS DNA, 0.982:
RQLG

one-hybrid fitness for binding parS DNA, 0.97:
RQRG
RQCG

one-hybrid fitness for binding parS DNA, 0.216:
RQNF

one-hybrid fitness for binding parS DNA, 0.451:
RIEA

one-hybrid fitness for binding parS DNA, 0.231:
RQHF

one-hybrid fitness for binding parS DNA, 0.994:
RQYG

one-hybrid fitness for binding parS DNA, 0.325:
RQNM

one-hybrid fitness for binding parS DNA, 0.613:
RIYA

one-hybrid fitness for binding parS DNA, 0.249:
RQRH

one-hybrid fitness for binding parS DNA, 0.661:
RIGA

one-hybrid fitness for binding parS DNA, 0.29:
RIPA

one-hybrid fitness for binding parS DNA, 0.945:
RQGG

one-hybrid fitness for binding parS DNA, 0.576:
RILA
RIQA

one-hybrid fitness for binding parS DNA, 0.672:
RIRA

one-hybrid fitness for binding parS DNA, 0.233:
RQWM

one-hybrid fitness for binding parS DNA, 1.01:
RQHG
RQNG

one-hybrid fitness for binding parS DNA, 0.877:
RQWG

one-hybrid fitness for binding parS DNA, 0.99:
RQQG

one-hybrid fitness for binding parS DNA, 0.234:
RQGF

one-hybrid fitness for binding parS DNA, ≤ 0.2:
TFQR
NISA
NICA
HSNV
QGKW
YPTH
PDPT
YNHR
PMSC
NLLT
NQHT
WWRT
PCFG
YQHR
NIRA
TSST
VTVI
IMSG
ENNW
TFVM
KSAC
DWTC
TPML
CISV
THES
MCDC
NYQC
NSQY
HMPR
PPDT
ARRF
RQRP
RQDH
RQHK
RQDD
RQWK
WATG
TFEV
KKQL
SPRE
VHIS
HAND
MQAL
RQQH
RQYD
RQLH
RQYH
RQLD
YEKG
MTTE
PMRC
TKTN
ESQE
PCYG
FVTS
VWVK
TAGS
QLHQ
GGAM
MKCT
RQCR
RQGQ
RQSD
RQSH
NETE
YGVD
VVSY
LSGR

one-hybrid fitness for binding parS DNA, 0.539:
RIWA

one-hybrid fitness for binding parS DNA, 0.21:
VEMW

one-hybrid fitness for binding parS DNA, 0.574:
RIHA

one-hybrid fitness for binding parS DNA, 0.984:
RQSG

one-hybrid fitness for binding parS DNA, 0.499:
RIIA

one-hybrid fitness for binding parS DNA, 0.93:
RQDG

one-hybrid fitness for binding parS DNA, 0.469:
RQQN

one-hybrid fitness for binding parS DNA, 0.608:
RISA

one-hybrid fitness for binding parS DNA, 0.412:
RQCY

one-hybrid fitness for binding parS DNA, 0.525:
RICA
